# Laboratory results taken from PubChem BioAssay (Tox21).
# Where “and” joins values, the source holds several entries; their conditions need not be identical. Identical values can stand only once. Inconclusive results are not listed. Where a call stands in place of a potency, no number is given. A structure can be active in one record and inactive in another. Calls of active or inactive are those of the source. Unless noted, the call rests on the fitted dose curve.
# Key:
# [1] = Nuclear factor erythroid 2-related factor 2/antioxidant responsive element (Nrf2/ARE) small molecule agonists: qHTS cell viability counter screen in human keratinocytes (AID 1919968; active means well fitted curve in the direction sought with a large enough effect in the repeat runs; an effect the other way counts as inactive or inconclusive; further: nearly all actives have a fitted effect of over 55% in size)
# How it was run: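 KeratinoSens HaCaT cells, 1,500/well, preincubated 5 h, then exposed to compounds in DMSO for 23 h at 37 C/5% CO2. Viability read as CellTiter-Fluor fluorescence after 1 h, in the same wells as the ARE-luciferase read.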
# [2] = Nuclear factor erythroid 2-related factor 2/antioxidant responsive element (Nrf2/ARE) small molecule agonists: luciferase reporter gene qHTS assay in human keratinocytes (AID 1919969); further: nearly all actives have a fitted effect of over 35% in size; further: potency means the concentration at half of the fitted maximal effect
# [3] = target: Gonadotropin-releasing hormone receptor (Homo sapiens) (UniProt P30968); assay: Human gonadotropin-releasing hormone receptor (GnRHR) small molecule agonists, calcium flux assay in GnRHR-HEK293 cells (AID 1920063); further: nearly all actives have a fitted effect of over 35% in size
# Sequence of Gonadotropin-releasing hormone receptor (Homo sapiens) (P30968 whole entry, looked up): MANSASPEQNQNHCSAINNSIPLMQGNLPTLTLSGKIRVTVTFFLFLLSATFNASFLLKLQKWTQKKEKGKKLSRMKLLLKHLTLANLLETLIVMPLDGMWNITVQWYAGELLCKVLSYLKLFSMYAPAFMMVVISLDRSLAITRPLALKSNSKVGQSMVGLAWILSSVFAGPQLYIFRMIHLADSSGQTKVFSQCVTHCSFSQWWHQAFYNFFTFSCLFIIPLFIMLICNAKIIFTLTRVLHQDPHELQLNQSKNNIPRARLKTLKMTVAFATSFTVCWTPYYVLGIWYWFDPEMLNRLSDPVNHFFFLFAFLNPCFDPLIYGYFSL
# How it was run: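 HEK293 cells stably expressing human GnRHR were dye-loaded for 1 h at 37 C. Compound was added in agonist mode and fluorescence (Ex/Em 480/540) recorded kinetically for 3 min. Fifteen concentrations, triplicates.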
# [4] = target: KiSS-1 receptor (Homo sapiens) (UniProt Q969F8); assay: Human kisspeptin (KISS1R) small molecule agonists, calcium flux assay in KISS1R-HEK293 cells (AID 1920064; active means well fitted curve in the direction sought with a large enough effect in the repeat runs; an effect the other way counts as inactive or inconclusive)
# Sequence of KiSS-1 receptor (Homo sapiens) (Q969F8 whole entry, looked up): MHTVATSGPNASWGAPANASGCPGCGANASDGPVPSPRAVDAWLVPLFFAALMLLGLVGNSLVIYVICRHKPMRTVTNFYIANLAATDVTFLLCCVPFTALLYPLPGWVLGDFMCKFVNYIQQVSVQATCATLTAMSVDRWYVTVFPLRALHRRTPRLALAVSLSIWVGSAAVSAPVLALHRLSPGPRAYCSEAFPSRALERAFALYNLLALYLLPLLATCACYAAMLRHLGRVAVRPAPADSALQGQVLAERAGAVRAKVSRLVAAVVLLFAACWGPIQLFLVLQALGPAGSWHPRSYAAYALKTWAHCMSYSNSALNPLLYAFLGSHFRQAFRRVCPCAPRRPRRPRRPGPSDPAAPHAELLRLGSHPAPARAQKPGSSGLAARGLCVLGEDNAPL
# How it was run: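 HEK293 cells stably expressing human KISS1R were loaded with calcium dye for 1 h at 37 C, then given compound; fluorescence (Ex/Em 480/540) was read kinetically for 3 min. Fifteen concentrations, triplicate.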
# [5] = G protein-coupled receptor (GPCR) small molecule agonists, calcium flux assay: HEK293 wild type cell line counter screen (AID 1920065)
# How it was run: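 Wild-type HEK293 cells plated 18 h, loaded with calcium dye 1 h at 37 C, then compounds added in agonist mode (ATP as positive control). Kinetic fluorescence Ex/Em 480/540 recorded 3 min at 1 sec intervals; 15 concentrations, triplicate.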
# [6] = p53 small molecule agonists, cell-based qHTS assay with human liver microsomes (AID 1963577)
# How it was run: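 Cells carrying a p53-responsive bla reporter were rested 5 h (37 C, 5% CO2) before compound transfer. Human liver microsomes plus NADPH, 0.5 mg/mL final apiece, supplied metabolism during the 16 h 37 C exposure.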
# [7] = p53 small molecule agonists, cell-based qHTS assay with rat liver microsomes (AID 1963578)
# How it was run: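 Fluorescence from a beta-lactamase reporter under a p53 response element was measured after cells had been incubated 16 h at 37 C with test compound and rat liver microsomes plus NADPH (0.5 mg/mL final each).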
# [8] = p53 small molecule agonists, cell-based qHTS assay with human liver microsomes: qHTS cell viability counter screen (AID 1963579); further: nearly all actives have a fitted effect of over 45% in size; further: potency means the concentration at half of the fitted maximal effect
# How it was run: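 Seed p53RE-bla cells at 4,000 per well; incubate 5 h at 37 C; add compound, human liver microsomes and NADPH; incubate 16 h at 37 C; add CellTiter-Glo; after 30 min at room temperature, read luminescence.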
# [9] = p53 small molecule agonists, cell-based qHTS assay with rat liver microsomes: qHTS cell viability counter screen (AID 1963580); further: nearly all actives have a fitted effect of over 45% in size
# How it was run: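 HCT-116 p53RE-bla, 4,000 cells/well, 5 h pre-incubation; cpd + rat liver microsomes 0.5 mg/mL + NADPH 0.5 mg/mL (final); 16 h, 37 C; CellTiter-Glo, 30 min RT; luminescence.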
# [10] = p53 small molecule agonists, cell-based qHTS assay: qHTS cell viability counter screen (AID 1963581); further: nearly all actives have a fitted effect of over 45% in size
# How it was run: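 p53RE-bla HCT-116 cells, compounds added 5 h after plating and incubated 16 h at 37 C. Cytotoxicity measured in the same wells as intracellular ATP by CellTiter-Glo luminescence after 30 min at room temperature.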
# [11] = p53 small molecule agonists, cell-based qHTS assay (AID 1963582; active means well fitted activation curve with a large enough effect in the signal ratio in the repeat runs, not every such curve was filed as active; the % refers to the signal ratio)
# How it was run: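 p53RE-bla reporter cells, compounds added in DMSO after 5 h plating, incubated 16 h at 37 C. Beta-lactamase read via 2 h room-temperature LiveBLAzer B/G FRET substrate, fluorescence intensity.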
# [12] = target: 5-hydroxytryptamine receptor 2A (Homo sapiens) (UniProt P28223); assay: 5-hydroxytryptamine receptor 2A (HTR2A) small molecule antagonists, cell-based qHTS assay (AID 1963586); further: nearly all actives have a fitted effect of over 45% in size; further: potency means the concentration at half of the fitted maximal effect
# Sequence of 5-hydroxytryptamine receptor 2A (Homo sapiens) (P28223 whole entry, looked up): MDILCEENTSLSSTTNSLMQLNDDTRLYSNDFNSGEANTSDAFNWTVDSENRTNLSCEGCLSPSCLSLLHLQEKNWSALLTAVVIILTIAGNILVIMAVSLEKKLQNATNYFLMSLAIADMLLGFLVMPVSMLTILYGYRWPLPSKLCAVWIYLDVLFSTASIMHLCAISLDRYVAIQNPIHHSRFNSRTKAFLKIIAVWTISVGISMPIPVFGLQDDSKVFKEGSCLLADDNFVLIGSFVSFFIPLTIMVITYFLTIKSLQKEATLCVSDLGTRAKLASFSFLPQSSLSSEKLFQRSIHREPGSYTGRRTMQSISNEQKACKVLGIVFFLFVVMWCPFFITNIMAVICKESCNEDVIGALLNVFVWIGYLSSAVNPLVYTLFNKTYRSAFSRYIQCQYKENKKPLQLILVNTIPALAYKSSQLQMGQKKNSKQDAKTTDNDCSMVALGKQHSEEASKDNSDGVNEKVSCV
# How it was run: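 Antagonist-mode intracellular calcium assay: DOI (4 nM) added after 5 min compound pre-incubation at room temperature to dye-loaded HTR2A-CHO cells. Fluorescence followed for 3 min, sampled every second.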
# [13] = target: 5-hydroxytryptamine receptor 2A (Homo sapiens) (UniProt P28223); assay: 5-hydroxytryptamine receptor 2A (HTR2A) small molecule agonists, cell-based qHTS assay (AID 1963587); further: nearly all actives have a fitted effect of over 30% in size
# How it was run: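 Kinetic calcium-flux fluorescence (2 min, 1 sec intervals) after compound addition in agonist mode. HTR2A-CHO cells were cultured 18 h, then dye-loaded 1 h at 37 C.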
# [14] = target: Muscarinic acetylcholine receptor M1 (Homo sapiens) (UniProt P11229); assay: Cholinergic receptor muscarinic 1 (CHRM1) small molecule antagonists, cell-based qHTS assay (AID 1963588); further: nearly all actives have a fitted effect of over 40% in size
# Sequence of Muscarinic acetylcholine receptor M1 (Homo sapiens) (P11229 whole entry, looked up): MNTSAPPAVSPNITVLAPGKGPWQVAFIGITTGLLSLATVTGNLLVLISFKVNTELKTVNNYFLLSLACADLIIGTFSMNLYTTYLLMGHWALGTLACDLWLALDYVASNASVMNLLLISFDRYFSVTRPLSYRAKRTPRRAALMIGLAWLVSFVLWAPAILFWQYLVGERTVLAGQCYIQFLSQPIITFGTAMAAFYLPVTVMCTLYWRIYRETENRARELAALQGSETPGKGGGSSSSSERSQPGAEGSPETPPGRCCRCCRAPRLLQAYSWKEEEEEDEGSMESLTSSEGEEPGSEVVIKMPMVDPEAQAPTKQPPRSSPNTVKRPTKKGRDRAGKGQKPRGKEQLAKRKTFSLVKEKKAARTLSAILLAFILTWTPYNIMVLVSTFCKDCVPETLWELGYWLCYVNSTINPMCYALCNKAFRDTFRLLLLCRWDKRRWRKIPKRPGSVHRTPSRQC
# How it was run: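 CHRM1-CHO calcium-flux assay, antagonist mode. Cells were seeded 18 h, dye-loaded 1 h at 37 C and given compound for 5 min at RT, then acetylcholine was added at 50nM. FDSS fluorescence was read 3 min; 15 concentrations, three runs.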
# [15] = target: Muscarinic acetylcholine receptor M1 (Homo sapiens) (UniProt P11229); assay: Cholinergic receptor muscarinic 1 (CHRM1) small molecule agonists, cell-based qHTS assay (AID 1963589); further: nearly all actives have a fitted effect of over 35% in size
# How it was run: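 CHO cells stably expressing human CHRM1 were loaded with calcium dye for 1 h at 37 C, then compound was added in agonist mode. Intracellular calcium fluorescence was followed kinetically at 1 s intervals. Fifteen concentrations were tested in three independent runs.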
# [16] = cAMP Responsive Elements (CRE) small molecule agonists, cell-based qHTS assay (AID 1963590)
# How it was run: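 CRE-bla HEK 293T cells, 2,000/well in DMEM with 10% dialyzed FBS and 25 mM HEPES, pre-incubated 18 h at 37 C, then exposed to compound 3 h at 37 C. Beta-lactamase reporter read with LiveBLAzer B/G FRET substrate after 2 h at room temperature.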
# [17] = cAMP Responsive Elements (CRE) small molecule antagonists, cell-based qHTS assay (AID 1963591; active means well fitted inhibition curve with a large enough effect in the signal ratio in the repeat runs, not every such curve was filed as active; the % refers to the signal ratio)
# How it was run: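 CRE-bla HEK293T cells plated 18 h, then given compound plus NKH477 at 0.25 uM final for 3 h at 37C. Beta-lactamase reporter read with LiveBLAzer B/G FRET substrate after 2 h at room temperature.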
# [18] = target: Beta-2 adrenergic receptor (Homo sapiens) (UniProt P07550); assay: Adrenergic beta2 receptor (ADRB2) small molecule antagonists, cell-based qHTS assay (AID 1963592); further: series mostly up to about 92 µM; nearly all actives have a fitted effect of over 50% in size
# Sequence of Beta-2 adrenergic receptor (Homo sapiens) (P07550 whole entry, looked up): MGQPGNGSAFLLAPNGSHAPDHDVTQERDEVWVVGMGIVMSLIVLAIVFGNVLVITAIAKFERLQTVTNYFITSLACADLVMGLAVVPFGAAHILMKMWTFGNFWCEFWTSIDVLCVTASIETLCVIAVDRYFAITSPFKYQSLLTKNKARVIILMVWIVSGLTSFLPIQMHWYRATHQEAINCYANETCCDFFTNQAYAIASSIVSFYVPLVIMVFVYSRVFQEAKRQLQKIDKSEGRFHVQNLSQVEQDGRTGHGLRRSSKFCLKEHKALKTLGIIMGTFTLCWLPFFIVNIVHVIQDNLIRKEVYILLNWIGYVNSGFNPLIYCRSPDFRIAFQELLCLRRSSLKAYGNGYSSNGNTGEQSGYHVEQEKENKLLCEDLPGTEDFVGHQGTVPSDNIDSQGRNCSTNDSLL
# How it was run: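 Cells (CHO, stable ADRB2 overexpression) incubated 18-20hr at 37C; compounds added from DMSO; agonist mix (1nM isoproterenol, 100uM IBMX, 25uM Ro-20-1724) added; 0.5hr RT; d2-cAMP and anti-cAMP-cryptate added; 1hr RT; 665/615 nm read.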
# [19] = target: D(2) dopamine receptor (Homo sapiens) (UniProt P14416); assay: Dopamine D2 receptor (DRD2) small molecule agonists, cell-based qHTS assay (AID 1963594); further: nearly all actives have a fitted effect of over 35% in size
# Sequence of D(2) dopamine receptor (Homo sapiens) (P14416 whole entry, looked up): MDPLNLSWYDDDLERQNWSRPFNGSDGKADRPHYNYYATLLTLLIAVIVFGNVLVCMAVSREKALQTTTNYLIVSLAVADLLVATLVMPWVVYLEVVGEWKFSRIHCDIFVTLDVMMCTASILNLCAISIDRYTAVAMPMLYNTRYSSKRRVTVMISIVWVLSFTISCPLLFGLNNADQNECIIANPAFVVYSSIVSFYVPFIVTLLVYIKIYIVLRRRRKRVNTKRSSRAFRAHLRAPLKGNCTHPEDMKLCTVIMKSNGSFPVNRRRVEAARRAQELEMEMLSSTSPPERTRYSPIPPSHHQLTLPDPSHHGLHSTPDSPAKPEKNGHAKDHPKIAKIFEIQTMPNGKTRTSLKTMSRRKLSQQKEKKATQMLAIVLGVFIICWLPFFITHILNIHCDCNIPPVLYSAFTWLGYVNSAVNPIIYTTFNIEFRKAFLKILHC
# How it was run: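 cAMP accumulation in DRD2-HEK293 cells measured by HTRF after 1 h detection; compounds added 10 min before NKH477 (200nM […]) forskolin-analogue stimulation, 30 min at room temperature, with Ro20-1724 present at 0.1 mM final.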
# [20] = target: D(2) dopamine receptor (Homo sapiens) (UniProt P14416); assay: Dopamine D2 receptor (DRD2) small molecule antagonists, cell-based qHTS assay (AID 1963595; active means well fitted inhibition curve with a large enough effect in the signal ratio in the repeat runs, with a control signal flat; the % refers to the signal ratio)
# How it was run: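 In this cell-based antagonist screen, compounds act for 10 min at room temperature before a 30 min challenge with 12 nM quinpirole and 200 nM NKH477. cAMP is quantified by HTRF competition in DRD2-HEK293 cells containing 0.1 mM Ro20-1724.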
SMILES,Potency [1],Potency [2],Potency [3],Potency [4],Potency [5],Potency [6],Potency [7],Potency [8],Potency [9],Potency [10],Potency [11],Potency [12],Potency [13],Potency [14],Potency [15],Potency [16],Potency [17],Potency [18],Potency [19],Potency [20]
Cc1ccc2c(n1)Oc1ccc(C(C)C(=O)OCC(=O)N(C)C)cc1C2 (stereo not drawn),inactive,inactive,inactive,inactive,inactive,inactive,inactive,inactive,inactive,inactive,inactive,inactive,inactive,inactive,inactive,inactive,inactive,inactive,inactive,inactive
NC(=S)NNC(N)=S,inactive,inactive,inactive,inactive,inactive,inactive,inactive,inactive,inactive,inactive,inactive,inactive,inactive,inactive,inactive,inactive,inactive,inactive,inactive,inactive
Cc1ccc2c(c1)C(=O)OC2=O,inactive,inactive,inactive,inactive,inactive,inactive,inactive,inactive,inactive,inactive,inactive,inactive,inactive,inactive,inactive,inactive,inactive,inactive,inactive,inactive
Cc1cc(C)c(C)cc1C,inactive,inactive,inactive,inactive,inactive,inactive,inactive,inactive,inactive,inactive,inactive,inactive,inactive,inactive,inactive,inactive,inactive,inactive,inactive,inactive
C=C(C)C1CC=C(C)C(OC(C)=O)C1 (stereo not drawn),inactive,inactive,inactive,inactive,inactive,inactive,inactive,inactive,inactive,inactive,inactive,inactive and 3.75 µM (active),inactive,inactive,inactive,inactive,inactive,inactive,inactive,inactive
CC(=O)OCc1ccc2c(c1)OCO2,inactive,inactive,inactive,inactive,inactive,inactive,inactive,inactive,inactive,inactive,inactive,inactive,inactive,inactive,inactive,inactive,inactive,inactive,inactive,inactive
Cc1ccc(S(=O)(=O)NCl)cc1,inactive,inactive,inactive,inactive,inactive,inactive,inactive,inactive,inactive,inactive,inactive,inactive,inactive,inactive,inactive,inactive,inactive,inactive,inactive,inactive
OCC(O)CS (stereo not drawn),inactive,inactive,inactive,inactive,inactive,inactive,inactive,inactive,inactive,inactive,inactive,inactive,inactive,inactive,inactive,inactive,inactive,inactive,inactive,–
CC1(C)O[C@@H]2[C@@H](CO[C@@]3(COS(N)(=O)=O)OC(C)(C)O[C@@H]23)O1,inactive,inactive,inactive,inactive,inactive,inactive,inactive,inactive,inactive,inactive,inactive,inactive,inactive,inactive,inactive,inactive,inactive,inactive,inactive,inactive
Cc1ccc(O)c(-n2nc3ccccc3n2)c1,inactive,60.6 µM (active) and 27.3 µM (active) and 5.96 µM (active),inactive,inactive,inactive,inactive,inactive,50.9 µM (active) and inactive,inactive,inactive,inactive,inactive,inactive,inactive,inactive,inactive,inactive,inactive,inactive,inactive
COC(=O)C(C)Oc1ccc(Oc2ncc(C(F)(F)F)cc2Cl)cc1 (stereo not drawn),inactive,inactive,inactive,inactive,inactive,inactive,inactive,inactive,inactive,inactive,inactive,inactive,inactive,inactive,inactive,inactive,inactive,inactive,inactive,inactive
c1ccc2[nH]cnc2c1,inactive,inactive,inactive,inactive,inactive,inactive,inactive,inactive,inactive,inactive,inactive,inactive,inactive,inactive,inactive,inactive,inactive,inactive,inactive,inactive
CCCOC(=O)NCCCN(C)C,inactive,inactive,inactive,inactive,inactive,inactive,inactive,inactive,inactive,inactive,inactive,inactive,inactive,inactive,inactive,inactive,inactive,inactive,inactive,inactive
COCCOC(=O)c1ccccc1C(=O)OCCOC,inactive,inactive,inactive,inactive,inactive,inactive,inactive,inactive,inactive,inactive,inactive,inactive,inactive,inactive,inactive,inactive,inactive,inactive,inactive,–
C=C(C)C(=O)OCC(C)C,inactive,inactive,inactive,inactive,inactive,inactive,inactive,inactive,inactive,inactive,inactive,inactive,inactive,inactive,inactive,inactive,inactive,inactive,inactive,inactive
